This is a sample that favours compounds with a hit; in the whole collection about 6.2% have one here.
HT1080NT lethal: qHTS for induction of synthetic lethality in tumor cells producing 2HG: qHTS for the HT-1080-NT fibrosarcoma cell line | 360,000 compounds, 1.6% hits | HT-1080-NT fibrosarcoma viability, CellTiter-Glo ATP luminescence, 48 h | Potency, µM (highest dose often 46.1 µM), for the others: at the top dose activity, negative = less viability, hits mostly cytotoxic;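 further: NT is the 2HG producing partner of a matched IDH1 knockdown line; 0% = DMSO-treated cells and -100% = media-only wells without cells; nearly all actives have a fitted effect of over 55% in size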
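Fibrosarcoma NT cells, 750 per well in 5% FBS RPMI, were exposed to compound for 48 hours. Viability: CellTiter-Glo luminescence.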
KB-V1 cytotox: qHTS assay for MDR1-selective chemotherapeutics: Primary screen using the drug-selected MDR subline cells KB-V1; Potency, µM (top dose mostly 46.1 µM), most hits filed as cytotoxic; 400,000 compounds, 3.4% hits; KB-V1 MDR cells viability, CellTiter-Glo, 72 h; AID 1347076, 2019; further: on the % scale 0 is the no-effect control and ±100 the full control effect; nearly all actives have a fitted effect of over 60% in size
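Cytotoxicity via CellTiter-Glo luminescence after 72 h compound exposure at 37 degrees C. Cells: drug-selected KB-V1 line, DMEM phenol-red free plus 10% FBS. Compounds tested at multiple concentrations; normalized data fitted to concentration-effect curves.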
HT1080 IDH1KD tx: qHTS for induction of synthetic lethality in tumor cells producing 2HG: qHTS for the HT-1080-IDH1KD cell line. HT-1080 IDH1 knockdown viability, ATP luminescence, 48 h. Potency, µM (highest dose often 46.1 µM), inactives show at the highest dose activity, negative = toxicity, actives largely listed as cytotoxic. 360,000 compounds, 2% hits. AID 686971, 2013;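 further: 0% = DMSO wells and -100% = cell-free medium wells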
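CellTiter-Glo luminescence after 48 h compound exposure at 37 degrees C of IDH1-knockdown HT-1080 cells in 5% FBS RPMI. %Activity scaled between DMSO wells and cell-free media wells, with curves fitted and assigned curve classes.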
ATXN2 expr inh: Primary qHTS for Inhibitors of ATXN expression. HEK-293 ATXN2-luciferase reporter, luminescence, 24 h. Potency, µM (titrated, usually from 57 µM), for inactives: top-dose activity change, negative = inhibition, actives largely listed as inhibitors. 360,000 compounds, 0.72% hits. AID 1745845, 2022; further: on the % scale 0 is the no-effect control and ±100 the full control effect; nearly all actives have a fitted effect of over 55% in size
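qHTS (up to 57 uM final) was run with 24 h compound exposure of reporter cells at 37 °C. Each well was multiplexed: SteadyGlo luminescence measured ATXN2-luciferase expression after a fluorogenic Gly-Phe-AFC viability readout (25 uM final).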
KB-3-1 cytotox: qHTS assay for MDR1-selective chemotherapeutics: Primary screen using the parental adenocarcinoma cell KB-3-1; KB-3-1 viability, CellTiter-Glo ATP luminescence, 72 h; Potency, µM (doses to about 46.1 µM), hits mostly cytotoxic; 400,000 compounds, 1.4% hits; further: on the % scale 0 is the no-effect control and ±100 the full control effect; nearly all actives have a fitted effect of over 60% in size
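KB-3-1 cells, DMEM (no phenol red) + 10% FBS; compound by pin transfer, 72 h, 37 °C. Readout: CellTiter-Glo luminescence after 10 min. Data normalized, curve-fitted.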
S2 tox: Viability Counterscreen for Primary qHTS for Inhibitors of ATXN expression | 400,000 compounds, 0.49% hits | AID 651635, 2014 | S2 cells (HEK-293 line with an ATXN2-luciferase reporter) viability, CellTiter-Fluor protease fluorescence, 24 h | Potency, µM (doses to about 56.7 µM), usual class: cytotoxic; further: nearly all actives have a fitted effect of over 40% in size
* hit, by the source's call; i = inactive; ? = inconclusive; · = not tested or not shown; [ ] = dose if it differs, or a comment. The call rests on the fitted dose curve; in most records, active means well fitted curve in the direction sought with a large enough effect; inconclusive means small, poorly fitted or top-dose-only effect, or another doubt; inactive means no such curve, though single readings can be large; an effect the other way counts as inactive or inconclusive. Potency means the concentration at half of the fitted maximal effect.

SMILES	HT1080NT lethal	KB-V1 cytotox	HT1080 IDH1KD tx	ATXN2 expr inh	KB-3-1 cytotox	S2 tox
CC(C)(C)c1cc(NC(=O)c2ccc(OC3CCCC3)cc2)no1	-24.1%	16.4µM*	?	5.8%	?	i
CN1CCN(C(=O)C(=O)c2cn(CC(=O)N3CCCCCC3)c3ccccc23)CC1	-0.1%	i	0.8%	·	i	i
Cc1cccc(N2CCN(C(=O)C3CCN(C(=O)c4cc5sccc5n4C)CC3)CC2)c1C	·	i	·	·	i	·
O=C(c1ccccc1)c1ccccn1	1.6%	i	8.1%	4.1%	i	i
Cc1ccc(NC(=O)c2cc(=O)c3ccccc3o2)cc1S(=O)(=O)N1CCOCC1	-16.6%	16.4µM*	-6.1%	·	i	i
COc1ccccc1CNC(=O)C(=O)NCC(c1cccs1)S(=O)(=O)c1ccccc1 (stereo not drawn)	·	i	·	-8.3%	i	i
Fc1ccc(/C=C\c2nccc3c2[nH]c2ccccc23)cc1	?	i	23.1µM*	14.1%[11.3 µM]	i	i
CC(Sc1nnnn1C1CC1)C(=O)N1c2ccccc2NC(=O)C1(C)C (stereo not drawn)	6.4%	20.6µM*	-1.2%	-5.7%	i	i
COc1ccc(-c2cc(C(=O)N3CC4(C)CC3CC(C)(C)C4)no2)cc1 (stereo not drawn)	7.5%	i	-0.4%	-4.7%	?	i
COc1ccc(-n2c3c(c(=O)[nH]c2=O)C(C(F)(F)F)(C(F)(F)F)N=C(CC(C)C)N3)cc1	4.0%	?	-17.0%	9.4%	i	i
O=C(COC(=O)CC1c2ccccc2CCN1S(=O)(=O)c1ccccc1)Nc1ccccc1 (stereo not drawn)	-2.1%	?	-0.6%	4.3%	i	i
CCCCCCc1cc2cc(C(=O)Nc3ccc(OC)cc3)c(=O)oc2cc1O	-9.5%	8.2µM*	-18.7%	-22.4%	8.2µM*	i
CCCN(CC(=O)Nc1ccccc1C)C(=O)CCNC(=O)c1ccccc1Cl	-2.8%	?	-4.3%	-2.7%	i	i
CC(C)(C)c1ccc(CSc2nnc(-c3ccccn3)n2Cc2ccco2)cc1	?	i	?	?	?	i
Cc1nc2c(ccc3nc(NC(=O)C4CC4)sc32)s1	?	20.6µM*	?	-29.3%	?	i
COc1cccc(C2=CC(c3cccc(OC)c3OC)n3nnnc3N2)c1 (stereo not drawn)	?	?	16.4µM*	5.7%	i	i
CCCCCCCn1c(=N)n(CC(O)c2ccco2)c2ccccc21 (stereo not drawn)	16.4µM*	?	23.1µM*	?	i	i
COc1ccc(-c2nc3c(C#N)c[nH]n3c2NC2CCCC2)c(OC)c1	·	i	·	7.1%	i	i
Cc1cccc[n+]1CC(=O)/C=C1\N(C)c2ccccc2C1(C)C	-13.5%	i	?	-20.5%	4.11µM*	?
O=C(NC1CCCCCC1)C1c2ccccc2C(=O)N1Cc1cccs1 (stereo not drawn)	5.2%	?	-0.1%	-2.8%	i	i
Cc1noc(C)c1COc1ccc(C(=O)N2CC(C)CC(C)C2)cc1 (stereo not drawn)	-5.6%	i	-1.3%	-26.6%	i	i
OC(CNCc1ccccc1F)COc1cccc2ccccc12 (stereo not drawn)	?	i	14.6µM*	-29.6%	i	i
Cc1c(-c2ccccc2)[nH]n2c(=O)c3c(nc12)CCCC3	9.5%	20.6µM*	-2.0%	103.0%	i	?
Cc1ccc(N2CCN(C(=O)c3[nH]c(C(F)(F)F)nc3-c3ccccc3)CC2)cc1	-23.1%	i	-27.6%	9.5%	i	i
COCC(=O)Nc1ccccc1-c1ccccc1	-4.1%	i	-1.7%	2.2%[11.3 µM]	i	?
SMILES	HT1080NT lethal	KB-V1 cytotox	HT1080 IDH1KD tx	ATXN2 expr inh	KB-3-1 cytotox	S2 tox
CCOc1ccc(CCNC(=O)c2cc3sc(Cl)cc3n2C)cc1OCC	-20.6%	i	-21.5%	-29.7%	?	?
COc1cc(Br)cc(/C=N/NC(=O)Cc2ccc(C(F)(F)F)cc2[N+](=O)[O-])c1O	?	i	16.4µM*	?	?	i
Cc1cccc(OCC(=O)Nc2ccc3nc(Nc4cccc(Cl)c4)cc(C)c3c2)c1	·	i	·	-24.0%	i	·
Cc1ccc(Cl)cc1N1CCN(C(=O)c2cc3c(=O)[nH]c4ccccc4c3n2C)CC1	?	7.31µM*	-4.0%	-30.3%	?	?
Cc1cccc(-n2c(C)cc(C=C3C(=O)c4ccccc4C3=O)c2C)c1	-2.8%	?	3.6%	84.0%	i	i
Cc1ccc(NC(=O)COC(=O)CC2CC3CCC2C3)cc1S(=O)(=O)N1CCOCC1 (stereo not drawn)	-2.3%	i	6.0%	-6.2%	i	i
CC(C)OCCCn1c(=S)[nH]c2ccc(N3CCOCC3)cc2c1=O	-1.3%	6.51µM*	2.3%	-11.7%	?	i
OC1(c2cccnc2)CCN(Cc2ccc3c(c2)CN(Cc2ccsc2)CCO3)CC1	·	·	·	·	·	i
COc1cc(C(=O)Nc2cccc(-c3nnc(-c4ccco4)o3)c2)ccc1OC(C)=O	-22.0%	20.6µM*	-25.3%	13.5%	i	i
Cn1cccc1C1C=C(c2ccc(C(C)(C)C)cc2)Nc2ncnn21 (stereo not drawn)	-3.1%	16.4µM*	-9.9%	-37.6%	?	·
COc1ccc(Cl)cc1-c1nc(N)nc(NC2CCCCC2)n1	-0.7%	18.4µM*	0.4%	-0.2%	i	i
C[C@]1(O)CC(=O)C=C[C@H]1Nc1ccccc1	20.6µM*	i	?	?	?	?
CC(C)c1ccc(NS(=O)(=O)c2ccc3[nH]cc(C(=O)NCC4CCCO4)c(=O)c3c2)cc1 (stereo not drawn)	·	?	·	10.2%	i	i
Nc1ccc2c(c1)nnn2-c1ccccc1	1.1%	i	2.2%	8.4%	i	i
COc1ccc(N2CCN(C(=O)CSc3c4c(nc5ccc(Cl)cc35)CCCC4)CC2)cc1	·	i	·	?	i	?
CC(=O)c1ccc(F)c(-c2cc(C)cc3c2OC(CNC(=O)c2cccnc2)C3)c1 (stereo not drawn)	·	·	·	·	·	i
N=c1n(Cc2ccccc2)c2ccccc2n1CC(O)COc1ccccc1 (stereo not drawn)	?	20.6µM*	?	?	20.6µM*	?
